Giardia FBPA inh – Giardia lamblia aldolase inhibition. A8B2U2. purified Giardia FBPA. Potency, µM (top dose mostly 59.6 µM), actives largely listed as inhibitors. 0.71% of 290,000 active. AID 2451; also: nearly all actives have a fitted effect of over 55% in size
Target sequence (A8B2U2 whole entry, looked up): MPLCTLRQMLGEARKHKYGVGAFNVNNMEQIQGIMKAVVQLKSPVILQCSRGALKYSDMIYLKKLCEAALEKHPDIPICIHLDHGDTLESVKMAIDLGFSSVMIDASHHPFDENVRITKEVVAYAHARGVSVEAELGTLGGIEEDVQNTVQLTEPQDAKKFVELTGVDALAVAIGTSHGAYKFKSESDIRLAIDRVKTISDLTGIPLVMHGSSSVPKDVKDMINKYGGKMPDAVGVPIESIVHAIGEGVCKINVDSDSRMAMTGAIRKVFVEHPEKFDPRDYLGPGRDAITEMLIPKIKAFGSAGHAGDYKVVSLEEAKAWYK
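Giardia FBPA (40 nM reagent) was preincubated 10 min at RT with compound (up to 57.5 uM final), then substrate plus GAPDH/TPI/NAD/arsenate coupling system with diaphorase/resazurin was added; resorufin fluorescence (525/598 nm) was read after 20 min.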
RE007 growth inh – less growth of the S. pombe RE007 Vpr strain | S. pombe RE007 Vpr strain, BacTiter-Glo ATP luminescence, 24 h | Potency, µM (top dose mostly 92.2 µM), usual class: inhibitors | 0.21% of 360,000 active; active = well fitted falling curve with a large enough effect; inconclusive = small, poorly fitted or top-dose-only effect; inactive = no such curve, though single readings can be large or run the other way; also: nearly all actives have a fitted effect of over 50% in size
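Fission yeast RE007 carrying one integrated HIV-1 vpr copy, seeded at OD 0.01 in PMG+AL medium with 23 nL pinned compound. Grown 24 h at 30 degrees; viability read by BacTiter-Glo luminescence after 5 min.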
LmPK inh – LmPK (Leishmania mexicana) enzyme inhibition; Q27686; purified LmPK, Kinase-Glo ATP luminescence, 1 h; Potency, µM (doses to about 57.5 µM), most hits filed as inhibitors; 0.37% of 290,000 active
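Pyruvate kinase activity monitored as ATP production (luciferase luminescence). Conditions: 0.1 nM enzyme, 0.5 mM PEP, 0.1 mM ADP, 1 h, RT; normalized against uninhibited and no-enzyme wells.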
Tb PYK inh – inhibitors of Trypanosoma brucei pyruvate kinase; Q57TT1; TbPYK enzyme, Kinase-Glo Plus ATP luminescence, 45 min; Potency, µM (titrated, usually from 76.8 µM), most hits filed as inhibitors; 0.12% of 410,000 active; AID 624173; also: nearly all actives have a fitted effect of over 50% in size
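In this concentration-response screen, enzyme-free wells defined baseline while DMSO plates tracked drift. Each reaction combined TbPYK, substrate, compound and 130 uM ADP for 45 min at room temperature. Kinase-Glo Plus luminescence gave the signal.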
Sm TGR block – blocks Schistosoma mansoni thioredoxin glutathione reductase. purified TGR, DTNB reduction, TNB absorbance 405 nm. Potency, µM (doses to about 114 µM), actives largely listed as inhibitors. 3% of 360,000 active. AID 485364; also: nearly all actives have a fitted effect of over 60% in size
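TGR 20 nM + NADPH 100 uM (dispensed conc.), cpd preinc 15 min RT; start with NADPH (500 uM addition) then DTNB (15 mM addition). Kinetic TNB absorbance, 405 nm filter. Four-parameter Hill fit across titration.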
Numbers stand for hits; . = inactive; ? = inconclusive; / = no result given; [ ] = dose if it differs, or a comment. Only some compounds are listed: those with a hit (about 3.3% of all), similar ones and a draw of the others. Unless noted, calls follow the shape of the dose curve; as a rule, active = well fitted curve in the direction sought with a large enough effect; inconclusive = small, poorly fitted or top-dose-only effect, or another doubt; inactive = no such curve, though single readings can be large; an effect the other way counts as inactive or inconclusive.

SMILES	Giardia FBPA inh	RE007 growth inh	LmPK inh	Tb PYK inh	Sm TGR block
CC(=O)OCC1=C(C(=O)O)N2C(=O)C(NC(=O)Cn3nc(C(F)F)c(Cl)c3C)C2SC1 (stereo unspecified)	.	.	.	.	22µM
COc1cc(C(=O)Nc2ccc(NC(=O)c3cccc(Cl)c3)nc2)cc(OC)c1OC	.	.	.	.	.
CCNC(=O)C1(C)CCCN(C(=O)c2ccc(OC)c(F)c2)C1 (stereo unspecified)	/	.[18.4 µM]	/	.	/
CN(C)S(=O)(=O)c1cccc(NC(=S)N/N=C/c2ccco2)c1	.	.	.	.	39.8µM
CCOc1cc(CN2CCOCC2)cc(C(C)=O)c1	.	.	.	.	44.7µM
C=CCn1c(O)c(C(CC)=Nc2ccc3c(c2)CCC3)c(=O)[nH]c1=O	.	.	.	.	.
COc1cc(C(=O)Nc2cccc3c2CCCC3)cc(OC)c1OC	.	.	.	.	.
O=C(CN(CC1CCCO1)C(=O)CNS(=O)(=O)c1ccccc1)NCc1ccco1 (stereo unspecified)	.	.	.	.	.
CC(C(=O)O)N1C(=O)/C(=C/C=C/c2ccco2)SC1=S (stereo unspecified)	/	.	.	.	7.1µM
COc1ccc(C(=O)NC(=S)Nc2cccc3cc(O)ccc23)cc1OC	/	.	.	.	?
Cc1nnc(SCC(=O)N2N=C(c3ccc(Cl)cc3)CC2c2ccco2)[nH]c1=O (stereo unspecified)	.	?	.	.	13µM
C(#Cc1ccccc1)C[N+]1(CC#Cc2ccccc2)CCCC1	.	.	.	.	.
COc1ccccc1N1C(=O)CC(Sc2n[nH]c(-c3cccc(C)c3)n2)C1=O (stereo unspecified)	.	.	.	?	0.631µM
COC(=O)c1sc(NC(=S)NC(=O)c2ccc(F)cc2)nc1C	.	/	.	/	.
Cc1cn2c(=O)cc(COC(=O)c3cccc(NC(=O)c4ccccc4Cl)c3)nc2s1	/	/	/	.	.
COc1ccc(-c2nc(CS(=O)CC(=O)NCCc3ccccc3)c(C)o2)cc1OC (stereo unspecified)	/	/	/	.	?
C=CCCCCCCCCC(=O)N1CCN(c2cc3c(cc2F)c(=O)c(C(=O)O)cn3CC)CC1	.	.	.	.	.
COc1ccc(CNC(=O)Cn2nc(Cc3cccnc3)c3ccccc3c2=O)cc1	.	.	.	.	.
COc1ccccc1CN=c1c([N+](=O)[O-])nn(-c2ccc3c(c2)OCCO3)n1O	.	.	.	.	39.8µM
CN1C(=O)C(Cc2c[nH]c3ccccc23)C(=O)N(C)C1=O	?	/	.	/	14.1µM
N#Cc1cn(-c2ccccc2)nc1-c1ccco1	.	.[3.69 µM]	.	/	45µM
CN(C)c1cccc(C(=O)OCC(=O)NCc2ccco2)c1	.	.	.	.	.
CN(CC(=O)Nc1ccc(F)c(F)c1F)C(=O)CC1OC(=O)c2ccccc21 (stereo unspecified)	/	.	/	.	.
O=C(Oc1cccc2cccnc12)c1ccc(Br)o1	.	.	.	.	.
CCOC(=O)c1ccc(-n2c(C)ccc2C)cc1	.	.	.	.	28µM
SMILES	Giardia FBPA inh	RE007 growth inh	LmPK inh	Tb PYK inh	Sm TGR block
Clc1ccc(C2=NN(c3ccccc3)C(c3ccco3)C2)cc1 (stereo unspecified)	.	.	.	.	.
S=c1[nH]nc(COc2ccccc2)n1C1CCCCC1	.	.	13µM	?	.
COCc1c(C(=O)NCC2COc3ccccc3O2)oc2ccccc12 (stereo unspecified)	/	.	/	.	.
COC(=O)CSc1nc2c(c(-c3ccc(O)cc3)c1C#N)CCCC2	.	.	.	.	/
C#CCSc1nnc(CSc2nc3ccccc3s2)n1-c1ccccc1	.	.	.	.	50µM
COCCN(C(=O)CCc1nnc(Cc2c[nH]c3ccccc23)o1)C(C)C	.	.	.	.	20µM
COC(=O)COC(=O)c1ccc(Oc2nc(OC)nc(N(C)C)n2)cc1	.	.[3.69 µM]	.	/	2.2µM
Cc1cccc(NC2=C(NC(=O)c3ccccc3)C(=O)c3ccccc3C2=O)c1	?	.	3.5µM	16µM	2.2µM
O=C(O)CCn1cc(/C=C/C(=O)c2ccc(Cl)cc2)c(-c2ccc(Br)cc2)n1	.	?	.	.	?
CCOC(=O)c1c(-n2cnnn2)sc2c1CCCC2	.	.	.	.	.
CCCn1c2ccc(F)cc2c2nnc(NN)nc21	.	.	.	.	.
O=C1C2CCCN2C(c2cccc(Br)c2)N1c1ccc(F)cc1 (stereo unspecified)	.	.	.	.	.
CN1C(=O)C(Cc2cccc3ccccc23)C(=O)N(C)C1=O	?	.	.	.	14.1µM
CS(=O)(=O)c1nc(-c2ccccc2)cc(C(F)(F)F)n1	.	.	.	.	10µM
CSc1nc(N)c(C(=O)NC2CCCCC2)s1	.	/	.	.	.
Nc1ccc(C=Cc2ccc(N)cc2)cc1	/	.	/	.	/
O=c1c2ccccc2nc(SCc2ccccc2Cl)n1Cc1ccccc1	.	.	.	.	.
CCCN(N=Nc1cccc([N+](=O)[O-])c1)c1cccc([N+](=O)[O-])c1	.	.	.	.	50.1µM
COc1cc(CNc2ncc(-c3ccc(Br)cc3)n2C)cc(OC)c1O	?	.	.	.	15.8µM
Cc1ccc(CC(=O)Nc2c(C(=O)N3CCN(c4ccccc4F)CC3)oc3ccccc23)cc1	/	/	/	.	45µM
COc1ccc(C(c2nnnn2-c2ccc(OC)cc2)N2CCN(C/C=C/c3ccccc3)CC2)cc1 (stereo unspecified)	/	.	/	.	/
COCCOC(=O)C1=C(N)OC2=C(C(=O)CC(C)(C)C2)C1c1ccncc1 (stereo unspecified)	.	.	.	.	.
C=CCOC(=O)C1=C[C@@H](c2ccc(C(F)(F)F)cc2)C[C@@H](OCc2ccc(CO)cc2)O1	/	.	/	.	/
COCCCNC(=O)CCc1nnc(Cc2ccc(-c3ccccc3)cc2)o1	.	.	.	.	.
O=C(NC1(C(F)(F)F)Oc2ccccc2O1)N1CCC2(CC1)OCCO2	.	.	.	.	18µM
SMILES	Giardia FBPA inh	RE007 growth inh	LmPK inh	Tb PYK inh	Sm TGR block
Cc1ccccc1-n1c(-c2ccc3ccccc3n2)n[nH]c1=S	.	.	18µM	?	.
CN=c1sc2c(n1C)C(=O)c1ccccc1C2=O	/	10µM	/	.	/
CC(=O)Nc1ccc(S(=O)(=O)NCCC(=O)Nc2ccc(C)cn2)cc1	/	.	.	.	?
CCN(CC)NC(=O)Nc1ccccc1	.	.	.	.	.
CC(C)c1cccc(-c2csc(C(O)c3ccc(F)cc3)n2)c1 (stereo unspecified)	/	?	/	.	/
CCn1c(=S)[nH]c2scc(-c3cccs3)c2c1=O	.	.	.	?	.

Screens as filed in PubChem.
